This is a sample that favours compounds with a hit; in the whole collection about 3% have one here.
KCNH2 3.1 block: KCNH2 3.1 (human) potassium channel inhibition; U2OS KCNH2 3.1, thallium flux FluxOr; stronger effect = lower value; activity change, % (tested at about 1.8 µM); 340,000 compounds, 0.95% hits;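 active = maximum activity change below -70%; inconclusive = maximum activity change from -70% to -50%; inactive = maximum activity change above -50%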;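 also: thallium influx rate constant from kinetic fluorescence after stimulation buffer; % is scaled to controls: 0 for no effect and ±100 for the full control effect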
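Channel expression came from 3.1 mutant virus (1.77 x 10^8 /mL) applied to suspended U2OS cells for 4 h. Flux was tracked with FluxOr dye plus Red40 quencher, and kinetic rate constants normalized to controls.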
KCNH2 WT inh: KCNH2 (human, wildtype) channel inhibition; activity change, % at 1.84 µM; U2OS, BacMam KCNH2, thallium flux FluxOr; stronger effect = lower value; 340,000 compounds, 0.37% hits; Q12809;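 active = maximum activity change below -70%; inconclusive = maximum activity change between -70% and -50%; inactive = maximum activity change above -50%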; also: % is scaled to controls: 0 for no effect and ±100 for the full control effect
Target sequence (Q12809 whole entry, looked up): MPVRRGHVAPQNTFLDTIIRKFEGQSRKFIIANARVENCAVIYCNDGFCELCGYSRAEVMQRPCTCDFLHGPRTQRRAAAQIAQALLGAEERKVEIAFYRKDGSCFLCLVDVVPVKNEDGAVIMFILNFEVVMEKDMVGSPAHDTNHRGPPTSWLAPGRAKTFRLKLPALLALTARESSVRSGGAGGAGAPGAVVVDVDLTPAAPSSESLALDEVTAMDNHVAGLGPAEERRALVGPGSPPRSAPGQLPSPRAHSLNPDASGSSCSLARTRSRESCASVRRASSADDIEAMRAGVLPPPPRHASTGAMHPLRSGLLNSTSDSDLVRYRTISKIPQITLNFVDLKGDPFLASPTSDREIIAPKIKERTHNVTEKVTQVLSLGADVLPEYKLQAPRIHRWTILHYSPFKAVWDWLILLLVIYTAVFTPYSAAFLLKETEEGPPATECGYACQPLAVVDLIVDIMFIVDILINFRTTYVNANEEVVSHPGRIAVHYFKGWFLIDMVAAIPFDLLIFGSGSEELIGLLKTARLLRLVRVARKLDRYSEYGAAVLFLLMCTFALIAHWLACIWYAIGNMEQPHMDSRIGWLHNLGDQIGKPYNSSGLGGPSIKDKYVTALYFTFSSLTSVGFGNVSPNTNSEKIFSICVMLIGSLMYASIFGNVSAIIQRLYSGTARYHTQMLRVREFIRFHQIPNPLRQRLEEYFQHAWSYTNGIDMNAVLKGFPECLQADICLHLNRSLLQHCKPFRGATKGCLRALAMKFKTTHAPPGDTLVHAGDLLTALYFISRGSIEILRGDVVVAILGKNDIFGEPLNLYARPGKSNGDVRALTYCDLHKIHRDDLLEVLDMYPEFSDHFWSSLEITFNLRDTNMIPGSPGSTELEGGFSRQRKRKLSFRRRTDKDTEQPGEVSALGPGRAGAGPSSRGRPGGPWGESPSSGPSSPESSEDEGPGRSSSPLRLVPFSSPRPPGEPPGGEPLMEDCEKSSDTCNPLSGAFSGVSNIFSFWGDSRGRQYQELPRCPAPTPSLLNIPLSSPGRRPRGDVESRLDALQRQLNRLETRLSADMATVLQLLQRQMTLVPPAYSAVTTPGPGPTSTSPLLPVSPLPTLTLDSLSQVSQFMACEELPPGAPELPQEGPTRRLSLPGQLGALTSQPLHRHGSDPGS
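U2OS cells transduced with wild-type KCNH2 virus are loaded with FluxOr dye for 45 min, and thallium flux is measured in kinetic reads before and after stimulation buffer. Rate constants are normalized to DMSO controls.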
LDHA inh: inhibitors of human lactate dehydrogenase A; P00338; purified LDHA, NADH/diaphorase-resazurin fluorescence; stronger effect = lower value; activity change, % (values are at about 110 or 230 µM); 480,000 compounds, 0.15% hits; in the data active = activity change below about -30%; inconclusive = mostly about -25% to -30%;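 also: plate controls were DMSO wells for no effect and wells without enzyme for full effect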
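Resorufin fluorescence (ex540/em590), read at 0 and 20 min after diaphorase/resazurin addition, reports the NADH left after a 5 min room-temperature reaction of 2 nM human LDH5 with 0.06 mM NADH and 0.2 mM pyruvate.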
Chronic BCR inh: inhibitors of chronic active B-cell receptor signaling; 340,000 compounds, 0.05% hits; AID 493014; Potency, µM (top dose mostly 46.1 µM), for inactives: at the highest dose activity change, negative = inhibition, most hits filed as inhibitors; ABC-DLBCL IkBa-CBG/CBR reporter, luminescence ratio, 4 h; active = well fitted inhibition curve with a large enough effect in the signal ratio, with a control signal flat, not every such curve was filed as active; inconclusive = small, poorly fitted or top-dose-only effect, or effect the other way, or a change in a side signal; the % refers to the signal ratio;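 also: potency is read from the fitted curve at half-maximal effect; plate controls were basal doxycycline-induced cells for no effect and cells given 10 µM MG132 for full effect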
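Concentration-response series (up to 46 uM) were applied to TMD8 dual-reporter cells for 4 h at 37C with doxycycline. Green/red ratio, after filter-overlap correction, defined %Activity; red signal alone was normalised to basal cells and zero luminescence.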
ClpP mod: qHTS Assay for Activators of ClpP | ATP-dependent Clp protease proteolytic subunit (Bacillus subtilis (strain 168)), P80244 | purified B. subtilis ClpP, FRET peptide cleavage, 20 min | Potency, µM (doses to about 57.5 µM), without a hit: top-dose activity change, negative = active | 340,000 compounds, 1.9% hits | AID 651965, 2013; active = well fitted falling curve with a large enough effect; inconclusive = small, poorly fitted or top-dose-only effect; inactive = no such curve, though single readings can be large or run the other way; also: potency is read from the fitted curve at half-maximal effect; the source files actives as falling curves though it sought activators and does not explain the sign; nearly all actives have a fitted effect of over 65% in size
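Purified B. subtilis ClpP, 10 microg/mL final in Tris/HCl pH8 with KCl, BSA, glycerol and Tween-20, cleaved an Abz/nitrotyrosine-quenched decapeptide. Fluorescence (ex 320, em 430) was read at 0 and 20 min at room temperature. Delta was normalized to 5.8 microM ADEP and DMSO/no-enzyme controls.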
ALOX12 inh: inhibitors of human 12S-lipoxygenase ALOX12; P18054; purified 12hLO, xylenol orange hydroperoxide absorbance; Potency, µM (top dose mostly 108 µM), inactives show top-dose activity change, negative = inhibition, usual class: inhibitors; 580,000 compounds, 1.1% hits; AID 1671190; active = well fitted inhibition curve with a large enough effect; inconclusive = small, poorly fitted or top-dose-only effect, or another doubt; inactive = no such curve, though single readings can be large or run the other way; also: potency is read from the fitted curve at half-maximal effect; % is scaled to controls: 0 for no effect and ±100 for the full control effect
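Purified human 12hLO at 150 nM in 25 mM Hepes, 0.01% Triton X-100, pH 7.0, preincubated 15 min at room temperature with compound. Reaction started with 40 uM arachidonic acid, 30 min at room temperature. Hydroperoxide measured by Fe-xylenol orange, 573/405 nm absorbance ratio.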
The depositor's hits bear a star; ! = not active in a repeat.

Cc1ccccc1S(=O)(=O)N1[C@@H](c2ccc(Br)cc2)C(C(=O)O)=CC[C@H]1c1ccc(Cl)cc1 was read as KCNH2 3.1 block 1.1, KCNH2 WT inh 0.4, LDHA inh 0.0, Chronic BCR inh 5.3%, ClpP mod 1.5% and ALOX12 inh inconclusive.
Screening C[C@@H](NCCCc1cccc(C(F)(F)F)c1)c1cccc2ccccc12 returned LDHA inh 6.8, ClpP mod 1.4% and ALOX12 inh 8.91µM*!.
For COc1cc2c(cc1OC)C(C)N(CCN1C(=O)c3ccccc3C1=O)CC2 (stereo not drawn) the results were KCNH2 3.1 block 3.0, KCNH2 WT inh 1.6, LDHA inh -2.2, Chronic BCR inh 0.0%, ClpP mod -1.3% and ALOX12 inh -6.8%.
`c1cc(OCCCN2CCCCC2)ccc1CN1CCCCC1` gave KCNH2 3.1 block 2.8, KCNH2 WT inh 10.1, LDHA inh -7.0, Chronic BCR inh -4.8% and ALOX12 inh -28.4%.
For Cc1nc(N2CCN(C(=O)c3ccc(Cl)cc3)CC2)cc(C(F)(F)F)n1 the results were ALOX12 inh 26.8%.
`O=C(Nc1ccc(N2CCN(C(=O)c3ccc(Cl)cc3)CC2)cc1)c1cc2ccccc2o1` gave KCNH2 3.1 block -111.1*, KCNH2 WT inh -117.3*, LDHA inh -3.5, Chronic BCR inh -0.1%, ClpP mod 4.4% and ALOX12 inh -11.5%.
For COC(=O)COc1ccccc1/C=C/C(=O)c1cc2ccccc2o1 the results were LDHA inh 2.8 and ALOX12 inh 15.6%.
CC(=O)NC1(C)CCN(Cc2ccc(-c3cccc(F)c3)cc2)C1 (stereo not drawn) was read as ALOX12 inh 50.1µM*.
CCC(=O)c1ccc(OCC(O)CN2CCN(C(c3ccccc3)c3ccccc3)CC2)cc1 (stereo not drawn) was read as KCNH2 3.1 block -97.9*, KCNH2 WT inh -87.9*, LDHA inh -5.0, Chronic BCR inh 3.0%, ClpP mod -0.9% and ALOX12 inh -23.1%.
Screening COc1ccc(CCNC(=O)C(=O)NCC2OCCN2S(=O)(=O)c2cc(F)ccc2F)cc1 (stereo not drawn) returned KCNH2 3.1 block -143.0*, KCNH2 WT inh 8.2, LDHA inh -6.5, Chronic BCR inh 0.9%, ClpP mod -2.3% and ALOX12 inh -4.4%.
`O=C(NCCc1noc(-c2ccncc2)n1)c1ccccc1F` gave ALOX12 inh 28.2µM*.
Screening c1ccc(CNc2cnccn2)cc1 returned KCNH2 3.1 block -4.8, KCNH2 WT inh -9.4, LDHA inh -5.8, Chronic BCR inh 0.9%, ClpP mod 3.16µM* and ALOX12 inh 28.4%.
CCS(=O)(=O)N(Cc1ccc(C)cc1)c1c(C)n(C)n(-c2ccccc2)c1=O was read as LDHA inh -22.5 and ALOX12 inh 7.0%.
`COc1ccc(S(=O)(=O)NNS(=O)(=O)c2ccc(OC)c(OC)c2)cc1OC` gave LDHA inh -81.3* and ClpP mod 0.2%.
`Cc1ccc(N(Cc2cc(=O)[nH]c3ccccc23)C(=O)c2ccncc2)cc1` gave LDHA inh 6.1 and ALOX12 inh inconclusive.
For Cc1ccc(/C=N/n2c(-c3ccc(Cl)cc3)n[nH]c2=S)s1 the results were KCNH2 3.1 block -4.4, KCNH2 WT inh inactive, LDHA inh -3.8, Chronic BCR inh 4.0% and ALOX12 inh -21.9%.
